Measurements published in PubChem BioAssay (Tox21).
Results filed as inconclusive are left out. Activity calls are given as the source filed them. Unless noted, calls follow the shape of the dose curve; as a rule, active = well fitted curve in the direction sought with a large enough effect in the repeat runs; inconclusive = weak or mixed curves; inactive = no such curve, though single readings can be large; an effect the other way counts as inactive or inconclusive.

Legend:
[1] = qHTS assay to identify small molecule antagonists of the vitamin D receptor (VDR) signaling pathway - cell viability counter screen (AID 743225); also: nearly all actives have a fitted effect of over 50% in size; also: potency is read from the fitted curve at half-maximal effect
How it was run: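 Same-well multiplex: following 16 h treatment of HEK 293T cells carrying a UAS-driven beta-lactamase reporter with compound and agonist (3 nM final), and a 2 h FRET substrate step, CellTiter-Glo was added and luminescence read after 30 min.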

[2] = qHTS assay to identify small molecule agonists of the NFkB signaling pathway (AID 1159509; active = well fitted curve in the direction sought with a large enough effect in the signal ratio in the repeat runs, not every such curve was filed as active; the % refers to the signal ratio; also: series mostly up to about 61 µM; % is scaled to controls: 0 for no effect and ±100 for the full control effect)
How it was run: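 Readout: FRET fluorescence, 405 nm excitation, 460/530 nm emission; beta-lactamase expression disrupts FRET. Cells: ME-180 stably carrying NF-kB-driven bla reporter. Compound exposure 5 hr, 37 C, 5% CO2.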

[3] = qHTS assay to identify small molecule agonists of the NFkB signaling pathway - cell viability counter screen (AID 1159515; calls by dose curve; also: series mostly up to about 61 µM; % is scaled to controls: 0 for no effect and ±100 for the full control effect; nearly all actives have a fitted effect of over 55% in size)
How it was run: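 Read by CellTiter-Glo luminescence (30 min, room temperature) in the wells also used for the beta-lactamase FRET read. ME-180 NFkB-bla cells at 2,000 per well were plated overnight, then exposed to compound for 5 hr at 37 C.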

[4] = qHTS assay to identify small molecule agonists of the endoplasmic reticulum stress response signaling pathway (AID 1159516; active = well fitted activation curve with a large enough effect in the signal ratio in the repeat runs, not every such curve was filed as active; the % refers to the signal ratio; also: % is scaled to controls: 0 for no effect and ±100 for the full control effect)
How it was run: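 Ratiometric FRET readout (405 nm excitation; 460 and 530 nm emission) of a beta-lactamase gene driven by the ER stress response element, after 2 hr substrate loading. HeLa ESRE-bla cells were seeded overnight and treated with compounds for only 5 hr at 37 C.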

[5] = qHTS assay to identify small molecule antagonists of the retinoid-related orphan receptor gamma (ROR-gamma) signaling pathway - cell viability counter screen (AID 1159520); also: % is scaled to controls: 0 for no effect and ±100 for the full control effect; nearly all actives have a fitted effect of over 50% in size
How it was run: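 Tet-on ROR gamma CHO cells (1,000/well) were plated 4 hr, given compounds in DMSO for 2 hr at 37 C, then induced with 1 uM final doxycycline for 16 hr. Viability was read as ATP by CellTiter-Glo luminescence after 30 min.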

[6] = qHTS assay to identify small molecule agonists of the AP-1 signaling pathway - cell viability counter screen (AID 1159525; calls by dose curve; also: nearly all actives have a fitted effect of over 55% in size)
How it was run: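 Each titration point was normalised to DMSO and tetra n-octyl ammonium bromide controls. The read was Cell Titer Glo luminescence after 30 min at RT, following 5 h compound exposure of ME-180 AP-1-bla cells at 37 °C.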

[7] = qHTS assay to identify small molecule agonists of the AP-1 signaling pathway (AID 1159526; calls by dose curve; also: % is scaled to controls: 0 for no effect and ±100 for the full control effect)
[8] = qHTS assay to identify small molecule antagonists of the retinoid acid receptor (RAR) signaling pathway - cell viability counter screen (AID 1159551); also: % is scaled to controls: 0 for no effect and ±100 for the full control effect; nearly all actives have a fitted effect of over 35% in size
How it was run: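 Cytotoxicity counter screen: ATP content quantified by CellTiter-Glo luminescence in C3RL4 cells treated 6 hr at 37 C with compound and retinol (1 uM final). Cells plated at 1,000/well and cultured overnight before dosing.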

[9] = qHTS assay to identify small molecule antagonists of the retinoic acid receptor (RAR) signaling pathway (AID 1159552; also: nearly all actives have a fitted effect of over 50% in size; also: potency is read from the fitted curve at half-maximal effect)
How it was run: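 Antagonism of retinol-induced RARE reporter activity was measured in C3RL4 cells. Exposure to compounds and 1 uM final retinol lasted 6 hr at 37 C, with luminescence as endpoint.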

[10] = qHTS assay to identify small molecule agonists of the retinoic acid receptor (RAR) signaling pathway (AID 1159553); also: potency is read from the fitted curve at half-maximal effect
How it was run: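 Luminescence was measured 30 min after luciferase reagent addition at room temperature. Before that, C3RL4 reporter cells (1,000 per well, plated overnight) were treated with compound for 6 hr at 37 C and 5% CO2.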

[11] = molecular target: Retinoic acid receptor RXR-alpha (Homo sapiens) (UniProt P19793); experiment: qHTS assay to identify small molecule agonists of the RXR signaling pathway (AID 1159527; calls by dose curve; also: nearly all actives have a fitted effect of over 35% in size; also: potency is read from the fitted curve at half-maximal effect)
Retinoic acid receptor RXR-alpha (Homo sapiens), sequence (P19793 whole entry, looked up): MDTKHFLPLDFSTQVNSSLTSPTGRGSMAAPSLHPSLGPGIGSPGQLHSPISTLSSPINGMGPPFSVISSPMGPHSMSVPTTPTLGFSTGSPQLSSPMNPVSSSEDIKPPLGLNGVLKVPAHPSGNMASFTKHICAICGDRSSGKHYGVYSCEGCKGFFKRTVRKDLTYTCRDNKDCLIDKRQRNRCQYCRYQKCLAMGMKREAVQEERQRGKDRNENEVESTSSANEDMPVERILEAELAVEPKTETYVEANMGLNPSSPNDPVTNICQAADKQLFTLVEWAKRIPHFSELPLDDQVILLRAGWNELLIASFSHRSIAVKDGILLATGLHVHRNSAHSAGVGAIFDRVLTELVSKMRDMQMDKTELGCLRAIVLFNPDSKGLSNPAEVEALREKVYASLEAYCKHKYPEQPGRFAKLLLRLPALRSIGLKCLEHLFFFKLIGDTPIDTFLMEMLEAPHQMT
How it was run: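 Compounds in DMSO were added to RXR-alpha-UAS-bla HEK 293T cells kept in 2% charcoal-stripped serum, and incubated 16 hr at 37 C with 5% CO2. Reporter signal came from a 2 hr B/G FRET substrate step.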

[12] = qHTS assay to identify small molecule agonists of the RXR signaling pathway - cell viability counter screen (AID 1159529); also: nearly all actives have a fitted effect of over 50% in size; also: potency is read from the fitted curve at half-maximal effect
How it was run: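 Counter screen: CellTiter-Glo luminescence. Cells: RXR-alpha-UAS-bla HEK 293T. Medium: 2% charcoal-stripped FBS. Treatment: 16 h, 37 C. Reagent incubation: 30 min, RT.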

[13] = qHTS assay to identify small molecule agonists of the endoplasmic reticulum stress response signaling pathway - cell viability counter screen (AID 1159517; calls by dose curve)
How it was run: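 Cytotoxicity of test compounds toward ESRE-bla HeLa cells was assessed after 5 hr exposure. The luminescent CellTiter-Glo signal was measured 30 min after reagent addition.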

[14] = molecular target: Nuclear receptor ROR-gamma (Homo sapiens) (UniProt P51449); experiment: qHTS assay to identify small molecule antagonists of the retinoid-related orphan receptor gamma (ROR-gamma) signaling pathway (AID 1159521; also: nearly all actives have a fitted effect of over 50% in size; also: potency is read from the fitted curve at half-maximal effect)
How it was run: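 Inducible-expression reporter assay: doxycycline (1 uM final) switched on RORγ in CHO cells bearing a ROR response element-luciferase construct, with test compounds present from 2 h beforehand. Decreased luminescence after 16 h defined antagonist activity.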

[15] = qHTS assay to identify small molecule antagonists of the estrogen related receptor (ERR) signaling pathway - cell viability counter screen (AID 1224818);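 also: series mostly up to about 46 µM; viability measured after 17.5 h of compound exposure; % is scaled to controls: 0 for no effect and ±100 for the full control effect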
How it was run: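 Cytotoxicity counter screen: fluorescence from CellTiter-Fluor, added after 17.5 h compound exposure at 37 C and read 30 min later. ERR cell line seeded at 2,000 cells/well, preincubated 6 h before dosing.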

[16] = qHTS assay to identify small molecule antagonists of the estrogen related receptor signaling pathway with the pleiotropic PPARgamma coactivator (PGC) cell viability counter screen (AID 1224822)
How it was run: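 Viability counter-screen read by fluorescence intensity after 30 min with CellTiter-Fluor at 37 C; PGC/ERR reporter cells were exposed to compounds for 17.5 h at 37 C following a 6 h preincubation.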

CCOC(=O)C(C)O (stereo not drawn)
inactive: Potency [1] | outcome [2] | Potency [3] | Potency [4] | Potency [5] | Potency [6] | outcome [7] | Potency [8] | Potency [9] | Potency [10]

Cc1ccc(S(=O)(=O)NC(=O)NC2CCCCC2)cc1
inactive: Potency [1] | outcome [2] | Potency [3] | Potency [4] | Potency [5] | Potency [6] | outcome [7] | Potency [11] | Potency [12] | Potency [8] | Potency [9] | Potency [10]

CCOC(=O)c1c(N)sc2c1CCN(Cc1ccccc1)C2
inactive: outcome [2] | Potency [3] | Potency [13] | Potency [5] | Potency [14] | Potency [6] | outcome [7] | Potency [11] | Potency [12] | Potency [8] | Potency [9] | Potency [10]

O[C@@H](CNC[C@H](O)[C@H]1CCc2cc(F)ccc2O1)[C@@H]1CCc2cc(F)ccc2O1
inactive: outcome [2] | Potency [3] | Potency [4] | Potency [6] | outcome [7]
active: Potency [14] 23.7 µM | Potency [12] 19 µM | Potency [9] 29.8 µM

CCCCCCCCCCCSCC(=O)O
active: Potency [1] 21.9 µM | Potency [12] 19.5 µM
inactive: outcome [2] | Potency [3] | Potency [4] | Potency [5] | Potency [6] | outcome [7] | Potency [8] | Potency [9] | Potency [10]

CC(=O)NCCO
inactive: outcome [2] | Potency [3] | Potency [13] | Potency [5] | Potency [14] | Potency [6] | outcome [7] | Potency [11] | Potency [12] | Potency [8] | Potency [9]

CCCCCCOC(=O)CCCCC
inactive: outcome [2] | Potency [3] | Potency [13] | Potency [5] | Potency [14] | Potency [6] | outcome [7] | Potency [11] | Potency [12] | Potency [8] | Potency [9] | Potency [10]

O=c1[nH]c2cc(C(F)(F)F)c(N3CCOCC3)cc2n(CP(=O)(O)O)c1=O
inactive: Potency [1] | outcome [2] | Potency [3] | Potency [4] | Potency [5] | Potency [6] | outcome [7] | Potency [11] | Potency [12] | Potency [8] | Potency [9] | Potency [10]

Nc1nc2ccc(OC(F)(F)F)cc2s1
inactive: outcome [2] | Potency [3] | Potency [4] | Potency [5] | Potency [6] | Potency [11] | Potency [12] | Potency [8] | Potency [9] | outcome [15] | outcome [16]
active: Potency [10] 9.44 µM

COC(CC(C)CCCC(C)(C)O)OC (stereo not drawn)
inactive: Potency [1] | outcome [2] | Potency [3] | Potency [4] | Potency [14] | Potency [6] | outcome [7] | Potency [11] | Potency [12] | Potency [8] | Potency [9] | Potency [10]

CCNc1nc(N)nc(Cl)n1
inactive: Potency [1] | outcome [2] | Potency [3] | Potency [4] | Potency [5] | Potency [6] | outcome [7] | Potency [8] | Potency [10]
active: Potency [11] 5.49 µM | Potency [9] 21.7 µM

CN(C)CC/C=C1\c2ccccc2Sc2ccc(Cl)cc21
inactive: outcome [2] | Potency [3] | Potency [4] | Potency [6]
active: Potency [9] 29.8 µM

O=C(O)c1ccc(O)cc1O
inactive: outcome [2] | Potency [3] | Potency [13] | Potency [5] | Potency [14] | Potency [6] | outcome [7] | Potency [11] | Potency [12] | Potency [8] | Potency [9] | Potency [10]

CCC(Cl)CC(Cl)C(Cl)C(Cl)C(Cl)C(C)Cl (stereo not drawn)
active: Potency [10] 0.133 µM
inactive: viability change, negative = cytotoxic [1] 6.69% [at 15.1 µM] | activation [2] -0.489% [at 15.1 µM] | activity, negative = cytotoxic [3] 0.94% [at 15.1 µM] | activation [4] -4.87% [at 15.1 µM] | activity, negative = cytotoxicity [5] 0.516% [at 19 µM] | viability change, negative = cytotoxic [6] -14.2% [at 15.8 µM] | activation [7] 9.95% [at 15.8 µM] | activation [11] -0.0074% [at 15.8 µM] | activity change, negative = cytotoxicity [8] 0.117% [at 19 µM] | activity, negative = inhibition [9] 84.9% [at 19 µM]

CC(C)C(O)C(C)(C)CO (stereo not drawn)
active: Potency [9] 5.01 µM
inactive: Potency [1] | outcome [2] | Potency [3] | Potency [4] | Potency [6] | Potency [12] | Potency [10]

CCCCCCCC(=O)Oc1c(Br)cc(C#N)cc1Br
inactive: outcome [2] | Potency [3] | Potency [4] | Potency [6] | outcome [7] | Potency [8]

C=CC(=O)NC(C)C
inactive: Potency [1] | outcome [2] | Potency [3] | Potency [4] | Potency [5] | Potency [6] | outcome [7] | Potency [8]

Nc1c(Cl)cc(Cl)cc1[N+](=O)[O-]
inactive: outcome [2] | Potency [3] | Potency [4] | Potency [5] | Potency [6] | outcome [7] | Potency [11] | Potency [12] | Potency [8] | Potency [10]
